RORgamma inh – qHTS for inhibitors of ROR gamma transcriptional activity; Nuclear receptor ROR-gamma (Mus musculus), P51450; 310,000 tested, 5.4% active; Potency, µM (top dose mostly 53.6 µM), without a hit: at the top dose activity change, negative = inhibition, usual class: inhibitors; Drosophila S2 Gal4-RORgamma UAS-luciferase reporter, 20 h; note: nearly all actives have a fitted effect of over 60% in size
Target sequence (P51450 whole entry, looked up, the tested form may be a part): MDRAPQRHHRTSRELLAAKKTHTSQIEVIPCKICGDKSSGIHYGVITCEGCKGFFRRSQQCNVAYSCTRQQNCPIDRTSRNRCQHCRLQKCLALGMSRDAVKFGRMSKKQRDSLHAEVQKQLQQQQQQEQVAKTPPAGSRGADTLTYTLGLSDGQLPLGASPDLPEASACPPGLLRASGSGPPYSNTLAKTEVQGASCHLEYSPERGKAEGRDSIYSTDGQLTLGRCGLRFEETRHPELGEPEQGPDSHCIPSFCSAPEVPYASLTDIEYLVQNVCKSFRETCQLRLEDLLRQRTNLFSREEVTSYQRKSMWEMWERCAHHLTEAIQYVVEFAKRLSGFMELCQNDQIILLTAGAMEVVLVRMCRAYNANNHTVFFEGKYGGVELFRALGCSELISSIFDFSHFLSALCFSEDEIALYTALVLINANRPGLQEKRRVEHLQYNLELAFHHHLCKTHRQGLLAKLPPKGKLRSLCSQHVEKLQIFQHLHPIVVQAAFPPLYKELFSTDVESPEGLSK
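Stable Schneider cell line, Gal4 DNA-binding domain fused to ROR gamma, UAS-luciferase. Cmpd 1 hr RT → CuSO4 700 uM final → 20 hr RT → luciferase reagent 10 min → luminescence.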
Tau fibril FP – qHTS for Inhibitors of Tau Fibril Formation, Fluorescence Polarization; K18 P301L tau heparin fibrillization, Alexa594 FP, 6 h; AID 1468, 2008; 280,000 tested, 0.39% active; Potency, µM (doses to about 57.7 µM), for inactives: top-dose activity, negative = inhibition, most hits filed as inhibitors; Microtubule-associated protein tau (Homo sapiens), P10636; note: nearly all actives have a fitted effect of over 55% in size
Target sequence (P10636 561-689 P618L limits assumed): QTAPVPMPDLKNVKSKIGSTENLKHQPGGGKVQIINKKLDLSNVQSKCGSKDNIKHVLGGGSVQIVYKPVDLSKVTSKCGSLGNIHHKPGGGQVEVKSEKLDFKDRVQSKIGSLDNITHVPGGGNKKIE
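Quantitative HTS format: compounds meet 15 uM recombinant K18 P301L tau and Alexa 594-tau tracer in 100 mM sodium acetate pH 7; 20 uM heparin triggers fibrillization at 37 C over 6 hr; FP gives the signal.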
Tau fluor cs – Counterscreen qHTS for Inhibitors of Tau Fibril Formation, Fluorescence Polarization; Potency, µM (doses to about 57.7 µM), inactives show at the highest dose activity change, negative = decrease; tau K18 P301L Alexa594 fluorescence, heparin fibrillization; 280,000 tested, 0.93% active; AID 1463, 2008; note: nearly all actives have a fitted effect of over 55% in size
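Human tau K18 P301L (15 uM unlabeled, 0.24 uM Alexa 594-labeled) in 100 mM sodium acetate pH 7 with 20 uM heparin, 6 hr at 37 C. ThT 30 uM added, 1 hr ambient; Alexa 594 FP and total fluorescence read at 555/632 nm.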
VP16 counter – VP16 counterscreen qHTS for inhibitors of ROR gamma transcriptional activity | Drosophila S2 Gal4-VP16 UAS-luciferase, luminescence, 20 h | Potency, µM (series often up to 53.6 µM), for the others: top-dose activity, negative = inhibition, most hits filed as inhibitors | 310,000 tested, 3.5% active;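 note: Gal4-VP16 expression switched on by copper sulfate through the metallothionein promoter; nearly all actives have a fitted effect of over 50% in size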
Tau fibril ThT – qHTS for Inhibitors of Tau Fibril Formation, Thioflavin T Binding; Potency, µM (doses to about 57.4 µM), inactives show at the highest dose activity, negative = inhibition, usual class: inhibitors; AID 1460, 2008; Microtubule-associated protein tau (Homo sapiens), P10636; 270,000 tested, 2.1% active; recombinant tau K18 P301L (four-repeat tau fragment), heparin-induced fibrillization, ThT fluorescence; note: nearly all actives have a fitted effect of over 55% in size
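Heparin-induced fibrillization of the P301L-mutant K18 repeat-domain fragment of human tau was followed by ThT binding in quantitative high-throughput format.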
* marks the source's active call; other numbers are inactive results; ? = inconclusive; nt = not tested or not shown; [ ] = dose if it differs, or a comment. This is a sample that favours compounds with a hit; in the whole collection about 7.3% have one here. Calls come from the whole dose curve; as a rule, active = well fitted curve in the direction sought with a large enough effect; inconclusive = small, poorly fitted or top-dose-only effect, or another doubt; inactive = no such curve, though single readings can be large; an effect the other way counts as inactive or inconclusive. % is set by controls: 0 for no effect and ±100 for the full control effect; potency is the fitted concentration of half-maximal effect.

SMILES	RORgamma inh	Tau fibril FP	Tau fluor cs	VP16 counter	Tau fibril ThT
CCOc1ccc(/C=N/NC(=O)c2ccccc2NC(=O)c2ccc(OC)cc2)cc1	7.1µM*	?	?	7.1µM*	-7%
COc1ccc(CC(=O)NNC2=Nc3cccc4cccc2c34)cc1	8.9µM*	?	?	-19%	10%
CCc1nnc(NC(=O)c2ccc(S(=O)(=O)N(C)Cc3ccccc3)cc2)o1	0.13µM*	nt	nt	?	nt
C=CCn1c(C)cc(-c2csc(N)n2)c1C	-21%	?	?	3%	16µM*
COc1ccc(OC)c(S(=O)(=O)N2CCCC(N3CCN(c4ccccc4)CC3)C2)c1 (configuration not stated)	13%	nt	nt	-9%	nt
O=S(=O)(Nc1ccc2oc3c(c2c1)CCCC3)c1cc(Cl)ccc1Cl	nt	-11%	?	nt	-9%
CCCC(=O)Nc1ccc(S(=O)(=O)N2CCCC2)cc1	16%	2%	-6%	11%	-2%
Cc1nn2cc(-c3ncc(C(F)(F)F)cc3Cl)cnc2c1Br	-29%	2%	-5%	-2%	-5%
Cc1cc(OCCCSc2nc(-c3ccc(C(C)(C)C)cc3)nc3cc(=O)[nH]n23)ccc1Cl	nt	-6%	-6%	nt	-17%
Cc1ccc(SCCNC(=S)Nc2cc(C)ccc2C)cc1	6.3µM*	7%	-30%	7.9µM*	-22%
Cc1sc2nc(-c3ccccn3)[nH]c(=O)c2c1-c1ccccc1	1.1µM*	4%	-1%	4.5µM*	3%
COc1ccc(NC(=O)CSC2CC(=O)N(c3ccc4c(c3)OCCO4)C2=O)cc1 (configuration not stated)	?	4%	-5%	5µM*	-18%
COc1ccccc1-c1c(-c2ccc(OCC(=O)NN)cc2O)n[nH]c1C(F)(F)F	-25%	-2%	?	11µM*	-6%
COc1ccc(F)cc1C(=O)C1CCCN(Cc2ccc(Sc3nncn3C)o2)C1 (configuration not stated)	27%	-3%	-3%	3%	-6%
Cc1ccc(OCCCOc2cccc3cccnc23)cc1C	14µM*	15%	-2%	?	?
c1cncc(CNc2ncncc2-c2ccc3c(c2)OCO3)c1	3%	2%	0%	8%	-3%
Cc1ccc(C)c(-n2cc[nH]c2=S)c1	11µM*	1%	-4%	?	-4%
CC(=O)Nc1ncc([N+](=O)[O-])s1	-1%	nt	nt	-14%	nt
O=C(NCCc1ccccc1F)c1ccc2c(c1)OCCO2	0.63µM*	nt	nt	0.79µM*	nt
COc1cccc(-c2csc(NNC(=O)c3cccs3)n2)c1	2.2µM*	7%	-29%	10µM*	?
COc1ccccc1-c1c(C(F)(F)F)oc2c(CN3CCCCC3C)c(O)ccc2c1=O (configuration not stated)	nt	3%	-1%	nt	0%
CCOC(=O)c1cnc(N2CCN(c3ccc(C)cc3C)CC2)c2ccccc12	nt	2%	-9%	nt	-16%
COc1ccccc1NC(=S)NCc1ccccc1Cl	8.9µM*	nt	nt	7.1µM*	nt
O=C(NCCc1ccccc1)C1CCCN(c2cnccn2)C1 (configuration not stated)	21%	nt	nt	-21%	nt
COc1cc(C(=O)NC(=S)N2CCCCCC2)cc(OC)c1OC	0.89µM*	-2%	2%	2.8µM*	0%
SMILES	RORgamma inh	Tau fibril FP	Tau fluor cs	VP16 counter	Tau fibril ThT
Cc1nnsc1C(=O)NC1CCCc2c1cnn2-c1ccc(C(C)(C)C)cc1 (configuration not stated)	-37%	nt	nt	6.3µM*	nt
O=c1c2c(nc3cc(-c4cccc(Cl)c4)[nH]n13)CCC2	?	-5%	-16%	-26%	?
CCOC(=O)N1CCN(C(=O)CSc2cc(C)nc3c(-c4ccccc4OC)c(C)nn23)CC1	20µM*	5%	-2%	13µM*	-12%
O=c1c(N2CCN(c3cccc(Cl)c3)CC2)csc2ccc(Cl)cc12	nt	-5%	-29%	nt	8.9µM*
N#Cc1c(Nc2ccccc2C(F)(F)F)s[nH]c1=O	14µM*	28µM*	-17%	11µM*	16µM*
O=C(CSc1nc2c([nH]c3ccccc32)c(=O)n1-c1ccc(F)cc1)N1CCc2ccccc21	nt	-4%	-1%	nt	3%
CCn1c(C(=O)NCc2ccccc2C)cc2oc3ccccc3c21	nt	-4%	?	nt	?
COC(=O)C(CCSC)NC(=O)c1cn(-c2ccc(OC)cc2)c(=O)c2ccccc12 (configuration not stated)	6%	nt	nt	3%	nt
COc1ccc(-c2cc(-c3ccccc3)c(C#N)c(SCC(O)CS(=O)(=O)Cc3ccc(Cl)cc3)n2)cc1 (configuration not stated)	nt	?	?	nt	-6%
CS(=O)(=O)N1CCC(c2noc(-c3ccc(C(F)(F)F)cc3)n2)CC1	?	1%	-7%	10µM*	0%
COc1ccc(NCc2ccc(OC)c(Cn3ccnc3)c2)c(OC)c1	-42%	nt	nt	-13%	nt
CNC(=O)C1C(=S)NC(N)=C(C#N)C1c1ccccc1 (configuration not stated)	?	16µM*	-28%	?	20µM*
O=C(Cc1ccccc1)N/N=C/c1cc(Br)cs1	0%	nt	nt	-27%	nt
CC(C)(CC(=O)OCC(=O)Nc1ccc(F)c(Cl)c1)CC1=NS(=O)(=O)c2ccccc2N1	nt	?	?	nt	10%
Cc1ncc(C[n+]2csc(CCOP(=O)(O)OP(=O)(O)O)c2C)c(N)n1	-28%	nt	nt	-2%	nt
CCOC(=O)c1ccc(NC(=O)c2c(NC(C)=O)sc3c2CCC(C)C3)cc1 (configuration not stated)	nt	-6%	-26%	nt	?
CCC(=O)NC(/C=C/c1ccccc1)c1cc([N+](=O)[O-])c2cccnc2c1O (configuration not stated)	2.2µM*	13%	-8%	2µM*	?
CC#CCC1(C(=O)OC)C(=O)NC[C@H]1c1ccccc1 (some centres not stated)	-5%	1%	-4%	11%	-5%
COc1ccc(-c2nc3ccccc3n2Cc2ccccc2)cc1	4µM*	2%	-15%	?	?
O=C(Nc1nc(-c2ccc(Cl)cc2Cl)cs1)c1ccc(OCC2CCCO2)cc1 (configuration not stated)	-37%	-2%	-21%	18µM*	-13%
CCN(CC)S(=O)(=O)c1ccc(/C=C/C(=O)O)cc1	13%	2%	0%	-2%	2%
COc1ccc(S(=O)(=O)N2CN(Cc3ccco3)c3nc4ccccc4nc32)cc1	-19%	?	-30%	-27%	22µM*
CC(C)CCNC(=O)C1CCN(S(=O)(=O)c2cccc3nsnc23)CC1	nt	1%	0%	nt	6%

Screening data from PubChem BioAssay.
